Screening data: PubChem, National Center for Advancing Translational Sciences (NCATS)
Most compounds without a hit are left out; they make up all but 18% or so of the library.
VP16 counter – VP16 counterscreen qHTS for inhibitors of ROR gamma transcriptional activity; Drosophila S2 Gal4-VP16 UAS-luciferase, luminescence, 20 h; Potency, µM (titrated, usually from 53.6 µM), without a hit: at the top dose activity, negative = inhibition, usual class: inhibitors; hit rate 3.5% among 310,000; AID 2546, 2010;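 further: Gal4-VP16 expression switched on by copper sulfate through the metallothionein promoter; potency means the concentration at half of the fitted maximal effect; nearly all actives have a fitted effect of over 50% in size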
LDHA inh – qHTS assay for inhibitors of human lactate dehydrogenase | L-lactate dehydrogenase A chain (Homo sapiens), P00338 | purified LDHA, NADH/diaphorase-resazurin fluorescence; stronger effect = lower value | activity change, % (values are at about 110 or 230 µM) | hit rate 0.15% among 480,000; in the data active means activity change below about -30%; inconclusive means mostly about -25% to -30%;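 further: plate controls were DMSO wells for no effect and wells without enzyme for full effect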
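LDH5 2 nM; NADH 0.06 mM, pyruvate 0.2 mM; 200 mM Tris pH 7.4, EDTA, Tween-20; 5 min RT. Detection: diaphorase 0.133 mg/mL + resazurin 37 µM, fluorescence ex540/em590 at 0 and 20 min; normalized to enzyme-free and DMSO wells.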
IL-1B inflam inh – qHTS for Inhibitors of Inflammasome Signaling: IL-1-beta AlphaLISA Primary Screen; THP-1 LPS/ATP IL-1B secretion, AlphaLISA, 16 h; stronger effect = lower value; activity change, % at 57.5 µM; hit rate 4.7% among 360,000; AID 743279, 2014; in the data active means activity change below about -50%; inconclusive means mostly about -30% to -49%
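Secreted IL-1B measured by AlphaLISA bead assay after 16 h compound exposure of THP-1 cells; compounds (final up to 57.5 uM) added 1 h before LPS (250 ng/mL) and ATP (1.25 mM) stimulation; lower signal means less secretion.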
TDP1 cell noCPT – qHTS for Inhibitors of human tyrosyl-DNA phosphodiesterase 1 (TDP1): qHTS in cells in absence of CPT. DT40 Tdp1-/- hTDP1 cells, no CPT, ATP luminescence, 48 h. Potency, µM (highest dose often 46.2 µM), inactives show top-dose activity change, negative = growth inhibition, most hits filed as inhibitors. hit rate 15% among 420,000; further: potency means the concentration at half of the fitted maximal effect; nearly all actives have a fitted effect of over 55% in size
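Chicken DT40 Tdp1-/- cells stably complemented with human TDP1 were seeded at 400 cells/well with DMSO in place of 20 nM camptothecin. After compound pinning, cells grew at least 48 hr at 37 °C; viability read by CellTiter-Glo luminescence.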
RORgamma inh – qHTS for inhibitors of ROR gamma transcriptional activity | Nuclear receptor ROR-gamma (Mus musculus), P51450 | Drosophila S2 Gal4-RORgamma UAS-luciferase reporter, 20 h | Potency, µM (titrated, usually from 53.6 µM), inactives show at the highest dose activity change, negative = inhibition, actives largely listed as inhibitors | hit rate 5.4% among 310,000 | AID 2551, 2010; further: potency means the concentration at half of the fitted maximal effect; nearly all actives have a fitted effect of over 60% in size
Target sequence (P51450 whole entry, looked up, the tested form may be a part): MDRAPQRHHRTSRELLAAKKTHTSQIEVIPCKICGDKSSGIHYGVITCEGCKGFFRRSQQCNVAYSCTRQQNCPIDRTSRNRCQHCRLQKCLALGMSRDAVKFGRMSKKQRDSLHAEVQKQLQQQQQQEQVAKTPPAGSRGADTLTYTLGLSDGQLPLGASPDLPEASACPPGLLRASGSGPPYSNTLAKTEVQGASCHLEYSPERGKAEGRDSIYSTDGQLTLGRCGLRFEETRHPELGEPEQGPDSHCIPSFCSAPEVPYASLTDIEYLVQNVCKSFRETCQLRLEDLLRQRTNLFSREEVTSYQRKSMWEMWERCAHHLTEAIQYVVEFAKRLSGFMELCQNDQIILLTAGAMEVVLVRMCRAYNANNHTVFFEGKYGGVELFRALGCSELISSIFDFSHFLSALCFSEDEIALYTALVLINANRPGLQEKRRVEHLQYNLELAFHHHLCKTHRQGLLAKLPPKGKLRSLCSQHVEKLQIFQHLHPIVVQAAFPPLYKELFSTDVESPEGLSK
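Stably transfected Drosophila Schneider cells are the test system, with ROR gamma fused to Gal4 and luciferase under UAS control; luminescence is read after 20 hr of 700 uM copper sulfate induction at ambient temperature.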
TDP1 cell CPT – qHTS for Inhibitors of human tyrosyl-DNA phosphodiesterase 1 (TDP1): qHTS in cells in presence of CPT. chicken DT40 Tdp1-/-;hTDP1 cells + 20 nM CPT, ATP luminescence, 48 h. Potency, µM (top dose mostly 46.2 µM), inactives show at the highest dose activity change, negative = growth inhibition, actives largely listed as inhibitors. hit rate 12% among 420,000; further: potency means the concentration at half of the fitted maximal effect; nearly all actives have a fitted effect of over 55% in size
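Chicken DT40 Tdp1-/- cells stably complemented with human TDP1 were seeded at 400 cells/well in medium containing 20 nM camptothecin, exposed to pin-transferred compounds, and grown at 37 °C for at least 48 hr. Viability was read as ATP luminescence.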
An asterisk follows results filed as active; ? = inconclusive; nt = not tested or not shown. Unless noted, the call rests on the fitted dose curve; in most records, active means well fitted curve in the direction sought with a large enough effect; inconclusive means small, poorly fitted or top-dose-only effect, or another doubt; inactive means no such curve, though single readings can be large; an effect the other way counts as inactive or inconclusive. Unless noted, on the % scale 0 is the no-effect control and ±100 the full control effect.

SMILES	VP16 counter	LDHA inh	IL-1B inflam inh	TDP1 cell noCPT	RORgamma inh	TDP1 cell CPT
Cn1c(Cn2nnc3ccccc32)nnc1SCC(=O)N1c2ccccc2Sc2ccccc21	?	5.3	-3.4	16.4µM*	-15.2%	13µM*
CCOc1ccc(NC(=O)C(Sc2ccccc2)c2ccccc2)cc1 (configuration not stated)	nt	2.6	nt	nt	nt	nt
O=C(CN1C(=O)S/C(=C\c2cccn2-c2ccc(C(=O)O)cc2)C1=O)Nc1cccc(F)c1	nt	-2.3	nt	nt	nt	nt
CC(/C=N/NC(=O)c1cc(-c2ccccc2)nc2ccccc12)=C\c1ccco1	6.2%	1.0	-12.1	0.731µM*	-10.6%	2.31µM*
CNc1ccc(C=C2c3ccccc3-c3ccccc32)cc1	nt	-3.3	nt	12.6µM*	nt	?
CNC(=O)c1nnsc1S(=O)c1ccc(Cl)cc1 (configuration not stated)	5.01µM*	-7.4	-105.4*	0.651µM*	1.26µM*	0.411µM*
CS(=O)(=O)N(CC(=O)Nc1ccc(Br)cc1F)C1CCCCC1	2.3%	-9.5	-1.5	9.2µM*	-26.5%	?
CON(C)C(=O)C(NC(=O)c1ccc(F)cc1)C(C)C (configuration not stated)	nt	-4.0	nt	nt	nt	nt
Cc1ccc(OCCn2cc(C(=O)C3CCCCC3)c3ccccc32)cc1	nt	4.5	nt	18.4µM*	nt	20.6µM*
COc1ccc(-c2cnc(C)o2)cc1S(=O)(=O)Nc1ccc(C)c(F)c1	nt	6.5	nt	2.59µM*	nt	2.59µM*
Cc1nc(CN2CCN(S(=O)(=O)c3ccc(Cl)cc3)CC2)cs1	nt	-7.2	nt	nt	nt	nt
Clc1ccccc1CN1CCN(c2ncnc3nc[nH]c23)CC1	nt	1.4	nt	nt	nt	nt
CC(C)=CC1C(C(=O)Nc2c(C)cccc2C(C)C)C1(C)C (configuration not stated)	nt	1.8	nt	nt	nt	nt
CN(Cc1c(C(=O)N/N=C/c2cccc(O)c2)nnn1-c1nonc1N)c1ccccc1	6.5%	-5.0	?	-3.0%	10.9%	-22.2%
O=C(NCCN1CCCC1)c1ccccc1Cl	-7.3%	-6.8	0.5	0.3%	-15.0%	-10.8%
O=C(c1ccc(COc2ccccc2Br)o1)N1CCCCCC1	-8.6%	7.4	-13.6	?	-16.4%	20.6µM*
CC1CCCN(Cc2nc3c(c(=O)n(C)c(=O)n3C)n2CCCc2ccccc2)C1 (configuration not stated)	3.7%	-7.1	-2.5	18.4µM*	-13.4%	20.6µM*
Cc1ccc(CCNC(=O)CN(c2ccc(C(C)C)cc2)S(=O)(=O)c2c(C)nn(C)c2C)cc1	nt	-1.8	nt	23.1µM*	nt	?
COc1ccc(Nc2nc(-c3sc(NC(C)=O)nc3C)cs2)cc1	-8.0%	nt	nt	nt	-1.2%	nt
O=C(COC(=O)c1ccc2ccccc2n1)c1ccc2ccccc2c1	nt	0.2	nt	nt	nt	nt
Nc1cccc2cccnc12	nt	-3.2	nt	5.62µM*	nt	1.78µM*
O=S1(=O)c2c(Oc3cccc4ccccc34)cccc2OC(COCc2ccccc2)CN1C1CCCC1 (configuration not stated)	nt	-8.0	22.1	6.51µM*	nt	6.51µM*
O=C(NC(=S)Nc1ccc(CN2CCCCC2)cc1)c1cccc(OCc2ccccc2)c1	?	-0.4	0.0	11.6µM*	10µM*	9.2µM*
Cn1c(=O)c2c(-c3ccccc3)n3c(c2n(C)c1=O)C(c1ccc([N+](=O)[O-])cc1)Nc1ccccc1-3 (configuration not stated)	nt	-7.1	nt	14.6µM*	nt	16.4µM*
